Values joined by “and” are separate entries in the source; they are usually repeats but may differ in a detail not shown here. Equal entries are not always repeated. Records with an inconclusive call do not appear. Where a call stands in place of a potency, no number is given. A structure can be active in one record and inactive in another. Active and inactive are the calls of the source. Calls follow the shape of the dose curve; as a rule, active = well fitted inhibition curve with a large enough effect in the signal ratio in the repeat runs (not every such curve was filed as active); inconclusive = weak or mixed curves, or effect the other way; inactive = no such curve, though single readings can be large or run the other way; the % refers to the signal ratio.
Each compound was assayed against Glucocorticoid receptor (Homo sapiens) (UniProt P04150) (assay: qHTS assay to identify small molecule antagonists of the glucocorticoid receptor (GR) signaling pathway (AID 720692)). Conditions: GR-bla HeLa, beta-lactamase FRET ratio, dexamethasone-stimulated, 18 h; series mostly up to 58.5 µM.
Glucocorticoid receptor (Homo sapiens), sequence (P04150 whole entry, looked up): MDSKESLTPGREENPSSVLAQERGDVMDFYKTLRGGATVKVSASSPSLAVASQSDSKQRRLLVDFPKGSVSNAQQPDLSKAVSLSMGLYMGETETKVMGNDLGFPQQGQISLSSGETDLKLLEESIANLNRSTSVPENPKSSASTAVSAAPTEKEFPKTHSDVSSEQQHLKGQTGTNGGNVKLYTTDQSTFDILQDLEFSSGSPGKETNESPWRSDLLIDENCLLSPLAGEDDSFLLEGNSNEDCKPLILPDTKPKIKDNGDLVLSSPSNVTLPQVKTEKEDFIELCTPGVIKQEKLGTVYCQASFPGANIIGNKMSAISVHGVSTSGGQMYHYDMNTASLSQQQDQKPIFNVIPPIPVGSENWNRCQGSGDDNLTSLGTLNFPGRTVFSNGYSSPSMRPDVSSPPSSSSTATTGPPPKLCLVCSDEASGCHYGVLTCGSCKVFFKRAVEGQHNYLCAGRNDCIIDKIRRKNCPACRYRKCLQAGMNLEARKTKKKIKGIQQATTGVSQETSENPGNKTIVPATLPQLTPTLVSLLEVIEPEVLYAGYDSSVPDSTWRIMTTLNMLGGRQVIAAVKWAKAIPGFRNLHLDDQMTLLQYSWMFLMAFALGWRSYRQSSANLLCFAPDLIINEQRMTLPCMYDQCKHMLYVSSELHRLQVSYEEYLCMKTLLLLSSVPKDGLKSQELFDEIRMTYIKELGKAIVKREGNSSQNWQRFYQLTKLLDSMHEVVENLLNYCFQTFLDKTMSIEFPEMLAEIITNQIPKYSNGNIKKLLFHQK
Excerpt: U.S. Tox21 Program National Center for Advancing Translational Sciences [NCATS] NIH Chemical Genomics Center [NCGC] U.S. Environmental Protection Agency [EPA] National Institutes of Environmental Health Sciences [NIEHS] National Toxicology Program [NTP] U.S. Food and Drug Administration [FDA] Tox21 Assay Overview: The Glucocorticoid receptor (GR) is one of the members of the nuclear receptor family of ligand-dependent transcription factors. GR plays a critical role in carbohydrate, protein and lipid metabolisms and programmed cell death. CellSensor GR-bla HeLa cell line (Invitrogen) contains a beta-lactamase reporter gene under the control of the glucocorticoid response element stably integrated into HeLa cells, a cervical cancer cell line that expresses glucocorticoid receptor. The activation of the reporter gene under culture conditions can be detected by fluorescence intensity. This cell line has been used to screen the Tox21 10K compound library and to identify the compounds that inhibit the GR signaling.
Tox21 Assay Protocol Summary: The GR-bla HeLa cells were dispensed at 1500 cells/5 ul/well in 1536-well black wall/clear bottom plates using a Multidrop Combi (ThermoFisher Scientific, Waltham, MA) dispenser. After the assay plates were incubated at a 37 C/5% CO2 incubator for 4 hours, 23 nL of compounds dissolved in DMSO, positive controls or DMSO only was transferred to the assay plate by a pintool station (Kalypsys, San Diego, CA), followed by addition of 1 uL of dexamethasone (5 nM, final concentration in the well). The plates were incubated at 37 C for 18 hours. After 1 uL of LiveBLAzerTM B/G FRET substrate was added using a Flying Reagent Dispenser (Aurora Discovery, San Diego, CA), the plates were incubated at room temperature for 2 hours, and fluorescence intensity was measured by an Envision plate reader (PerkinElmer, Shelton, CT).
For `CC(C)CON=O`, the Potency was “inactive”. For `CC(C)(C#N)N=NC(C)(C)C#N`, the Potency was “inactive”. For `COC(=O)Nc1nc2ccccc2[nH]1`, the Potency was “inactive”. In the case of `N#CCCCCC#N`, the Potency is reported as “inactive”. For `COc1ccc(O)c(C(C)(C)C)c1`, the Potency was “inactive”. In the case of `CNC(=S)S`, the Potency is reported as “inactive”. In the case of `O=NN(c1ccccc1)c1ccccc1`, the Potency is reported as “inactive”. `OC(c1ccc(Cl)cc1)(c1cncnc1)c1ccccc1Cl` (stereo not given) was tested, and the Potency was 49 µM (active). In the case of `NC(=O)CN1CCCC1=O`, the Potency is reported as “inactive”. `Nc1ncn[nH]1` was tested, and the Potency was “inactive”. In the case of `Brc1ccc(Br)cc1`, the Potency is reported as “inactive”. With `Clc1ccc(C(Cl)(Cl)Cl)cc1` the Potency was “inactive”. In the case of `CCCCOCC1CO1` (stereo not given), the Potency is reported as “inactive”. For `ClCC(Cl)CCl`, the Potency was “inactive”. For `ClC(Cl)(Cl)c1ccccc1`, the Potency was “inactive”. In the case of `CCCCOC(=O)COC(=O)c1ccccc1C(=O)OCCCC`, the Potency is reported as “inactive”. For `O=[N+]([O-])c1ccc(Nc2ccccc2)cc1`, the Potency was 49.4 µM (active). `CC1CC(=O)O1` (stereo not given) was tested, and the Potency was “inactive”. In the case of `c1ccc(C2CO2)cc1` (stereo not given), the Potency is reported as “inactive”. `N#Cc1cccnc1` was tested, and the Potency was “inactive”. With `CCNCC` the Potency was “inactive”. With `COP(=S)(OC)Oc1ccc(S(=O)(=O)N(C)C)cc1` the Potency was “inactive”. With `CCCCSP(=O)(SCCCC)SCCCC` the Potency was “inactive”. In the case of `CCNc1nc(Cl)nc(NC(C)(C)C#N)n1`, the Potency is reported as “inactive”. `Oc1ccc(Cl)cc1Cl` was tested, and the Potency was “inactive”. `S=c1[nH]c2ccccc2[nH]1` was tested, and the Potency was “inactive”. For `CCC1(c2ccc(N)cc2)CCC(=O)NC1=O` (stereo not given), the Potency was “inactive”. In the case of `CCOP(=S)(OCC)OP(=S)(OCC)OCC`, the Potency is reported as “inactive”. With `CNC(=O)Oc1cccc2c1OC(C)(C)C2` the Potency was “inactive”. `CCCCC(C#N)(Cn1cncn1)c1ccc(Cl)cc1` (stereo not given) was tested, and the Potency was “inactive”. In the case of `O=C(O)c1nn(Cc2ccc(Cl)cc2Cl)c2ccccc12`, the Potency is reported as “inactive and 43.4 µM (active)”. For `CCOP(=S)(OCC)SCn1c(=O)oc2cc(Cl)ccc21`, the Potency was “inactive”. For `CCC/C=N/O`, the Potency was “inactive”. In the case of `CCCCOCCOC(C)=O`, the Potency is reported as “inactive”. In the case of `O=NN1CCOCC1`, the Potency is reported as “inactive”. With `O=P(OCCCl)(OCCCl)OCCCl` the Potency was “inactive”. `[CH3][Sn]([Cl])([Cl])[Cl]` was tested, and the Potency was “inactive”. In the case of `CCCCCCCCCCCCCl`, the Potency is reported as “inactive”. With `CC(C)(c1ccccc1)c1ccc(O)cc1` the Potency was 48.6 µM (active) and 54.9 µM (active). `Clc1cccc(Cl)c1` was tested, and the Potency was “inactive”.

Reference: PubChem BioAssay (Tox21)
Potency is read from the fitted curve at half-maximal effect.
